# Assay results as given in PubChem BioAssay (NCI).
# This is part of a sample that, as a whole, favours compounds with a hit. Of some 83,000 tested, about 20% had one in any assay.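 For each line, cells grew in 96-well plates with the test compound present at a single concentration for 48 hours.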 Unmarked numbers belong to inactive results. Active and inactive are the calls of the source.
# Tested on: NCI-H522 lung
# Assay: NCI-60 one-dose screen, 48 h (100 = growth as untreated, 0 = no growth, -100 = all killed)
# Settings: 10 µM unless noted
# Method: Growth inhibition of the NCI-H522 human Non-Small Cell Lung tumor cell line is measured as a screen for anti-cancer activity. Cells are grown in 96 well plates and exposed to the test compound for 48 hours. Compounds are tested at a single concentration, which is 10^-5 M for most compounds. The reported endpoint is percent growth (GI% or GIPRCNT), where numbers from 0 - 100% represent growth inhibition, and numbers from -100% - 0 represent cell death. For example, a value of 40 represents 60% growth inhibition. A value of 0 means no net growth occurred over the course of the experiment. A value of -40 indicates 40% of cells at the beginning of the experiment died by the end of the experiment. A value of -100 means all cells are dead at the end of the experiment.
# NCI-60 Human Tumor Cell Lines Screen was performed using the standard one-dose NCI protocol, which is described in more detail at https://dtp.cancer.gov/discovery_development/nci-60/default.htm.
# Compounds with GIPRCNT values below 10 were considered active. Activity score was based on GIPRCNT using the following formula: […]
# Score is 0 for GIPRCNT values of 100 or above, 50 for GIPRCNT values of 0, and 100 for GIPRCNT values of -100.
row,Compound,growth
1,O=C(NCC(c1ccsc1)N1CCCCCC1)c1ccc(C(F)(F)F)cc1 (stereo not given),92.8%
2,CC1CCN(Cc2ccc(NC(=O)c3cc4ccc5cccnc5c4[nH]3)cc2)CC1,23%
3,COc1cc(Cn2c(-c3ccccc3)cc3c2-c2oncc2CC3)cc(OC)c1OC,5.31% (active)
4,COc1c(-c2cc(-c3ccc(C)o3)[nH]c(=O)n2)c(O)cc2occc12,36.1%
5,CCc1ccc(Nc2ncnc3c2cnn3-c2cccc(Br)c2)cc1,89.1%
6,CC(=O)OC1Oc2cc(C)c(C)cc2-c2oc(=O)c(-c3cc4ccccc4oc3=O)cc21 (stereo not given),82.9%
7,CN=C1C=C/C(=N/N=c2/ccn(O)cc2C)C=C1C,77.9%
8,CCCCNCC(O)c1cc2c(Cl)cc(Cl)cc2c2cc(C(F)(F)F)ccc12 (stereo not given),-78.7% (active)
9,COc1ccc(/C=C/C(=O)c2ccc(NC(=O)CSc3nnc(-c4ccc(OC)cc4)n3-c3ccccc3)cc2)cc1,91.4%
10,COc1ccc(C2C=C(c3ccc(Cl)cc3)N=C3SC=CN32)cc1 (stereo not given),113%
11,CCCCCCCCNC(C)C(O)c1ccc(SC(C)C)cc1 (stereo not given),12.1%
12,O=C1c2ccccc2C2N1CCC1CCc3ccccc3N12 (stereo not given),84.8%
13,N#Cc1c(N)c(C(=O)c2ccc3c(c2)OCCO3)n2c1CCCC2,-33.3% (active)
14,O=NN(CC(=O)NNc1ccccc1)CC(=O)NNc1ccccc1,52%
15,C[C@@H](C[C@H](CC1CC1)c1ccccc1)c1ccc2ccccc2c1,95.2%
16,Cc1cc(C)c(C#N)c(SCC(=O)c2sc3c(C#N)c(C)cc(C)[n+]3c2[O-])n1,-31.1% (active)
17,O=C(OCc1ccc2c(Cl)cc(Cl)c(O)c2n1)c1cc2ccccc2[nH]1,-73.8% (active)
18,CNC(=O)c1cc(Oc2ccc(NC(=O)c3nc(S(C)(=O)=O)n(C)c3-c3ccc(F)cc3)cc2)ccn1,84.5%
19,O=C(O)C1[S][Sb]([CH](C(=O)O)[CH](C(=O)O)[Sb]2[S]C(C(=O)O)C(C(=O)O)[S]2)[S]C1C(=O)O (stereo not given),42.4%
20,OC(c1cc2c(Cl)cc(Cl)cc2c2cc(C(F)(F)F)ccc12)C1CCCCN1 (stereo not given),-83.9% (active)

row,Compound,growth
1,CSC(=S)N/N=C(\C)c1ccccn1,-3.86% (active)
2,C/C(=N\NC(=S)N1CCCCC1)c1ccccn1,11.5%
3,C=CCn1c(SCC(=O)Nc2ccc(/C(C)=N\O)cc2)nnc1-c1cc(-c2ccc(Cl)cc2)nc2ccccc12,22.4%
4,O=c1[nH]c2ccccc2n2cc3cccnc3c12,57.6%
5,C=C(C)C1CCC2(C(=O)O)CCC3(C)C(CCC4C5(C)CCC(O)C(C)(C)C5CCC43C)C12 (stereo not given),1.49% (active)
6,CCOC(=O)C(Nc1ccccc1)C(=O)OCC,102%
7,CCOC(=O)c1ccc(NC(=O)NC2=NCCS2)cc1,20.8%
8,CCOc1ccc([C@@H]2[C@@H](Oc3ccccc3)C(=O)N2c2cc(OC)c(OC)c(OC)c2)cc1,10.5%
9,CC1=C(C(=O)Nc2ccc(F)cc2)C(c2ccc(Cl)cc2)C2=C(CC(C)(C)CC2=O)N1 (stereo not given),82.4%
10,O=C1/C(=C\c2cccn2Cc2ccc(Cl)cc2)c2ccccc2N1c1c(Cl)cccc1Cl,76.6%
11,Cc1cc(C#Cc2ccccc2)ccc1-n1c(/C=C/c2ccc(F)cc2)nc2ccccc2c1=O,64.1%
12,Cc1ccc(NC(=O)c2[nH]c(SCCN(C)C)nc2-c2ccc(F)cc2)cc1Nc1ccc2ncn(C)c(=O)c2c1,69.5%
13,NC(N)=N/N=C\c1cccc(OCc2ccccc2)c1,61.8%
14,CC(=O)[C@H]1CC[C@H]2[C@@H]3CC[C@H]4CC=CC[C@]4(C)[C@H]3CC[C@]12C,40%
15,Cc1cc(C)cc(NC(=O)Cn2nncc2CN2C(=O)CSC2=O)c1,94.5%
16,COc1ccc2[nH]c(C(=O)OCc3ccc4cccc(O)c4n3)cc2c1,-66.9% (active)
17,CCCNC(=S)N/N=C(\C)c1ccccn1,56.4%
18,CCCCCCCCCC1=NC(C)(C)CN1C(C)(C)CO,80.9%
19,COc1ccc(NC(=O)/C=C/c2ccc(Cl)c(Cl)c2)cn1,79.9%
20,Cc1ccc(NC(=O)c2[nH]c(SCCN(C)C)nc2-c2ccc(F)cc2)cc1C#Cc1cnc2cccnn12,1.49% (active)
